From PubChem BioAssay come the findings set out here.

SMILES strings stand for the structures. For part of these data: Measured potencies and affinities stand elsewhere. Active and inactive are the calls of the source.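 The calls were made as follows, unless noted: active = primary screen activator hit with a dose response curve and TRPC4 channel activation at any tested dose; inactive = no activation, no dose response, or not a primary hit.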

Assay [1] has as its system TRPC4 beta (transient receptor potential cation channel C4), mouse. The assay can be described thus: TRPC4 cation channel opening, retest – cell-based, Fluo4 calcium, HEK293 TRPC4beta/mu-opioid, duplicates, 10 µM, confirmation (AID 2426;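 active = fluorescence ratio normalized to control raised more than 50% in primary screen plus both repeat runs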). The note with it: Fluo4 calcium fluorescence, at 10 µM; active compounds read high.
In assay [2] the test system is transient receptor potential cation channel C4 beta (TRPC4), mouse. The assay can be described thus: TRPC4 cation channel opening, second retest – cell-based, second round, Fluo4, HEK293 TRPC4beta/mu-opioid, 1 µM, confirmation (AID 2461;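 active = primary screen active and over 50% activation in each of two duplicate runs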). The note with it: Fluo4 calcium fluorescence, at 1 µM; active compounds read high.
In assay [3] the test system is TRPC4 (transient receptor potential cation channel C4 beta), mouse. The assay can be described thus: potentiation of DAMGO EC20 TRPC4 response – cell-based, second round, Fluo-4, HEK293 TRPC4beta/mu-opioid, 1 µM, confirmation (AID 2554;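 active = primary screen hit whose fluorescence ratio, in both repeats, exceeds the weak agonist control mean by 3 SD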). The note with it: DAMGO EC20, Fluo-4 calcium flux, at 1 µM; active compounds read high.
In assay [4] the test system is TRPC4 beta (transient receptor potential cation channel C4), mouse. In words: potentiation of DAMGO EC20 TRPC4 response – cell-based, Fluo-4, HEK293 TRPC4beta/mu-opioid, confirmation (AID 2555;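 active = primary screen hit whose calcium fluorescence ratio, in both repeats, exceeds the weak agonist control mean by 3 SD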). The note with it: DAMGO EC20, Fluo-4 calcium flux, at 10 µM; active compounds read high. For orientation: Calcium flux is commonly read through the fluorescence of an indicator in the cells.

Assay [5] has as its target Short transient receptor potential channel 4 (Mus musculus) (UniProt Q9QUQ5). In words: blockers of DAMGO-evoked TRPC4 calcium flux – cell-based, Fluo4, HEK293 TRPC4beta/mu-opioid, confirmation (AID 2636;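 active = calcium signal cut by more than 3 SD below the full-agonist control yet still positive, in both repeats and the earlier primary screen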). The note with it: at 10 µM; active compounds read high.
Assay [6] shares this target. In words: blockers of DAMGO-evoked TRPC4 calcium flux – cell-based, second round, Fluo4, HEK293 TRPC4beta/mu-opioid, 1 µM, confirmation (AID 2637;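 active = calcium signal ratio cut to more than 3 SD under the fully stimulated control mean yet still positive, in both repeats and the primary screen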). As to conditions: at 1 µM; active compounds read high.
Assay [7] shares this target. In words: calcium entry via TRPC4 opening agents – cell-based, HEK293 TRPC4/mu-opioid, Fluo-4 calcium, dose response (AID 434937). The note with it: HEK293 TRPC4 cells, Fluo-4 calcium fluorescence ratio; series mostly up to 20 µM.
Assay [8] has the same target. In words: potentiation of DAMGO-evoked TRPC4 calcium signal – cell-based, HEK293 TRPC4/mu-opioid, Fluo-4 calcium, EC20 DAMGO, dose response (AID 434941;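 active = earlier screen potentiator hit that boosts the TRPC4 ion channel at some dose, with a dose response; inactive = no potentiation, no dose response, or not a prior hit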;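 also: calcium entry triggered by an EC20 dose of DAMGO at the co-expressed mu-opioid receptor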). The note with it: HEK293 TRPC4/mu-opioid cells, Fluo-4 calcium fluorescence; series mostly up to 20 µM.
Assay [9] has the same target. The assay can be described thus: block of DAMGO-driven TRPC4 calcium entry – cell-based, HEK293 TRPC4/mu-opioid, Fluo-4 calcium, dose response (AID 434942;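 active = primary screen inhibitor hit that blocks the TRPC4 channel at some tested dose, yielding a dose curve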). As to conditions: HEK293 TRPC4/mu-opioid cells, DAMGO-evoked Fluo-4 calcium ratio; series mostly up to 20 µM.
The target in assay [10] is Short transient receptor potential channel 6 (Mus musculus) (UniProt Q61143). The assay can be described thus: TRPC6 blockade by TRPC4 inhibitor hits – cell-based, HEK293, membrane potential dye, duplicate, selectivity assay for TRPC4 inhibitor project, confirmation (AID 434948;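 active = active in primary screen and both duplicates, each dropping signal beyond three positive-control SD with fluorescence still positive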). The note with it: HEK293 TRPC6, membrane potential dye fluorescence, at 10 µM, stimulated with maximal-effect acetylcholine; active compounds read high.

For assay [11] the target is unchanged. In words: TRPC6 opening by TRPC4 activator hits – cell-based, HEK293, membrane potential dye, duplicate, selectivity assay for TRPC4 activator project, confirmation (AID 434950;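 active = membrane potential signal rise above negative control mean plus 3 SD in both duplicates, also active in the earlier TRPC4 screen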). The note with it: HEK293 TRPC6, membrane potential fluorescence, at 10 µM; activation: active compounds read high; outcome: activation.
For assay [12] the target is unchanged. In words: positive modulators of mouse TRPC6 channel – HEK293 cells, membrane potential dye, duplicate, selectivity assay for TRPC4 potentiator project, confirmation (AID 434952;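 active = compound raising the membrane signal above positive-control mean plus 3 SD in both repeats, and a primary screen hit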). The note with it: HEK293 TRPC6, membrane potential dye fluorescence, at 10 µM, maximal acetylcholine added after compound; active compounds read high.
The target in assay [13] is Short transient receptor potential channel 4 (Mus musculus) (UniProt Q9QUQ5). In words: calcium flux activators in TRPC4/5HT1a cells, counter-screen for TRPC4 activator project, cell-based, second counter screen, HEK293 TRPC4/5HT1a, Fluo-4 (AID 434977;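 active = calcium signal rise above buffer-control mean plus 5 SD in both duplicates, and also a hit in the primary screen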). The note with it: Fluo-4 calcium flux, at 10 µM; active compounds read high.
Assay [14] in a line: serotonin-gated TRPC4 signal block – cell-based, second counter screen, HEK293 TRPC4/5HT1a, Fluo-4, counter-screen for TRPC4 inhibitor project, confirmation (AID 434978;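 active = primary screen active whose calcium signal fell more than 3 SD beyond the full-serotonin control mean in both duplicate plates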;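 also: serotonin given first at submaximal then at maximal dose after compound preincubation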). The note with it: Fluo-4 calcium flux, at 10 µM, serotonin added to trigger calcium flux; active compounds read high. For orientation: Counterscreens check selectivity or assay interference.
In assay [15] the test system is TRPC4 (mouse), co-expressed with 5HT1a in HEK293. The assay can be described thus: enhancement of serotonin-evoked TRPC4 response – cell-based, second counter screen, HEK293 TRPC4/5HT1a, Fluo-4, counter-screen for TRPC4 potentiator project, confirmation (AID 434979;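 active = signal rise over 3 SD above mean of control wells given weak agonist, in both repeats and first screen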). As to conditions: Fluo-4 calcium flux, at 10 µM, serotonin added at its EC20 dose; active compounds read high.

Assay [16] in a line: nonspecific calcium rise without TRPC4 – cell-based, HEK293 mu-opioid receptor line, counter-screen for TRPC4 activator project, confirmation (AID 449723;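 active = hit in primary screen, with calcium signal over 5 SD above buffer well mean in both duplicates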;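 also: counter screen cells carry the mu-opioid receptor alone and lack TRPC4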). As to conditions: HEK293 mu-opioid cells, Fluo-4 calcium fluorescence, at 10 µM; active compounds read high.
Assay [17] in a line: nonspecific potentiation of DAMGO calcium response – cell-based, HEK293 mu-opioid receptor line, counter-screen for TRPC4 allosteric potentiator project, confirmation (AID 449724;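 active = calcium signal rise more than 3 SD above the low-dose agonist control mean, in both duplicate plates and the primary screen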;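 also: HEK293 cells carrying mu-opioid receptor only with no TRPC4 channel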). As to conditions: HEK293 mu-opioid receptor cells, Fluo-4 calcium flux, at 10 µM, compound added before EC20 DAMGO stimulus; active compounds read high.

Chain of Short transient receptor potential channel 4 (Mus musculus) (Q9QUQ5 whole entry, looked up): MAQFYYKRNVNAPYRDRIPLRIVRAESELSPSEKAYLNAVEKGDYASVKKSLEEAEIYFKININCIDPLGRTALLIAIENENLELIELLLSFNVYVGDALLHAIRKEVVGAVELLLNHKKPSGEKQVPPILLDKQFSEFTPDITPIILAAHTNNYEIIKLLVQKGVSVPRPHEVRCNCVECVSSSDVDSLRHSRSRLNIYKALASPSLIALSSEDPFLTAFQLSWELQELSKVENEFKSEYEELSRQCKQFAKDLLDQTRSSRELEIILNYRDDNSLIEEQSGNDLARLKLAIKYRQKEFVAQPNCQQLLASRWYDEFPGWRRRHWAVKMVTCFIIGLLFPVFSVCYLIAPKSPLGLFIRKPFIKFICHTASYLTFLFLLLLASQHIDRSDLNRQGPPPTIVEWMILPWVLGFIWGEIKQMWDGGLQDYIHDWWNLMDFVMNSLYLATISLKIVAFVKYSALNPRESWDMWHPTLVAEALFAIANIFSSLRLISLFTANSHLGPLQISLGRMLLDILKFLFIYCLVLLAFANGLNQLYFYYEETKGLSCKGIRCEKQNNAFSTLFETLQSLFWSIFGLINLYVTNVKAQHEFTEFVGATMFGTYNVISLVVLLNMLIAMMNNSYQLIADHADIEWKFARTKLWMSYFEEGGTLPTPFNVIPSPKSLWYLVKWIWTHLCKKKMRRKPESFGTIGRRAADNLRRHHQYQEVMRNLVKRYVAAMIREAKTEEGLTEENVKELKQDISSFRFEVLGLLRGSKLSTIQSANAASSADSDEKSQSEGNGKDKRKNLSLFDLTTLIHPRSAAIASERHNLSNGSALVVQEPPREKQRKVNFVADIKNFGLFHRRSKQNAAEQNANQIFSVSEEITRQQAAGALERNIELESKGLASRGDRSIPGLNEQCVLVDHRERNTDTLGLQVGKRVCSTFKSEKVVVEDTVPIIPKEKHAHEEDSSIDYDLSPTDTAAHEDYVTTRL
Chain of Short transient receptor potential channel 6 (Mus musculus) (Q61143 whole entry, looked up): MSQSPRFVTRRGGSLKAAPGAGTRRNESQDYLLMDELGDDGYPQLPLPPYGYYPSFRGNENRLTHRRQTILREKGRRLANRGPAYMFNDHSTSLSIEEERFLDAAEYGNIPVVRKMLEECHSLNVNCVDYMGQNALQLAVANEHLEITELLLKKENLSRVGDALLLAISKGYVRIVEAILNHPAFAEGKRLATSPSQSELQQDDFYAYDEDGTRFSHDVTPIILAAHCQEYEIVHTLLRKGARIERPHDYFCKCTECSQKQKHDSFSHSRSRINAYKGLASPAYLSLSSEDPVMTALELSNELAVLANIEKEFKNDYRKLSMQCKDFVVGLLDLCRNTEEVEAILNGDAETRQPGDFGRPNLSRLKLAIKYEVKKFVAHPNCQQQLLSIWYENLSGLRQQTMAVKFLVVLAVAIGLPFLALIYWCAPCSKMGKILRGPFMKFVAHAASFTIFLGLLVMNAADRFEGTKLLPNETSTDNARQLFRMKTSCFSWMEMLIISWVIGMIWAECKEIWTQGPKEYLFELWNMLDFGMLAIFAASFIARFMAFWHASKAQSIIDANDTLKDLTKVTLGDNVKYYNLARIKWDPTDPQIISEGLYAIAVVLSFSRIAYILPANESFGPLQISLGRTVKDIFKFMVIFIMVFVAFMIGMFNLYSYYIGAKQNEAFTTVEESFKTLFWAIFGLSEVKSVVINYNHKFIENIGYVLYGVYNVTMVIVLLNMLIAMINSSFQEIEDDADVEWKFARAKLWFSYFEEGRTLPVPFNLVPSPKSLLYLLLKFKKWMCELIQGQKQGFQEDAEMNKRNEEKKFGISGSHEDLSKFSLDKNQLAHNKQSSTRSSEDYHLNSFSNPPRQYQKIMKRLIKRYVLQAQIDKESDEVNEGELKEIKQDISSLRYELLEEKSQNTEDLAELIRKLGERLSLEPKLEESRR

For `CCOC(=O)CC(NC(=O)c1cc2cc(Cl)cc(Cl)c2oc1=O)c1cccc([N+](=O)[O-])c1` (centres undefined), the result in assay [1], in assay [2], in assay [3], in assay [5], in [6] and in assay [7] was inactive. For the same compound, the outcome in [8], in assay [9], in [10], in assay [11], in [12] and in assay [13] was inactive. Moreover, the outcome in [14], in assay [15], in assay [16] and in assay [17] was inactive. In assay [4], the potentiation was 35% (active).
For the compound `CN(C)CCCNC(=O)/C=C/c1ccc(OCc2c(F)cccc2Cl)cc1`, the outcome in assay [1], in assay [2], in assay [3], in [4], in assay [5] and in [6] was inactive. The result in assay [7], in assay [8], in assay [9], in [10], in assay [11] and in assay [12] was inactive. Further, the outcome in assay [13], in assay [14], in assay [16] and in assay [17] was inactive. Besides, the potentiation in assay [15] was 16.2% (active).
Consider `CN(Cc1ccccc1)C(=O)c1oc(=O)c2ccccc2c1-c1ccccc1`, for which the outcome in [1], in assay [2], in [3], in [4], in assay [5] and in assay [6] was inactive. Also, the result in [7], in assay [8], in assay [9], in assay [10], in assay [11] and in assay [12] was inactive. The outcome in assay [13], in assay [14], in [16] and in assay [17] was inactive. The potentiation in assay [15] is 9.58% (active).
In the case of `c1ccc(-c2cnc(SCCN3CCOCC3)n2CC2CCCO2)cc1` (centres undefined), the result in assay [1], in assay [2], in assay [3], in assay [4], in [5] and in [6] was inactive. Besides, the outcome in assay [7], in assay [8], in [9], in [10], in assay [11] and in [12] was inactive. Moreover, the result in assay [13], in assay [14], in [15], in [16] and in assay [17] was inactive.
As to `Cc1cccn2c(=O)c3cc(C(=O)N(C)C)n(C)c3nc12`, the result in assay [1], in assay [2], in [3], in assay [5], in assay [6] and in [7] was inactive. The result in [8], in [9], in [10], in [11], in assay [12] and in assay [13] was inactive. For the same compound, the result in [14], in assay [16] and in assay [17] was inactive. Further, the results for the potentiation in assay [4] and in assay [15] were 29% (active) and 37.3% (active), respectively.
`COc1ccc(/C=N/Nc2nc3ccccc3s2)cc1O`: the result in assay [1], in [2], in assay [3], in [4], in assay [5] and in assay [6] was inactive. Besides, the result in [7], in assay [8], in [9], in assay [10], in [11] and in [12] was inactive. Also, the result in assay [13], in assay [14], in assay [16] and in assay [17] was inactive. The potentiation in assay [15] is 26% (active).
With `COc1ccc(OCC(=O)NC2CCCN(Cc3ccc(Cl)cc3)C2)cc1` (centres undefined), the result in [1], in [2], in assay [4], in [5], in assay [6] and in assay [7] was inactive. Also, the result in assay [8], in assay [9], in assay [10], in assay [11], in [12] and in assay [13] was inactive. Moreover, the outcome in assay [14], in assay [16] and in assay [17] was inactive. For the same compound, the potentiation in assay [3] is 26% (active); in assay [15], 15.2% (active).
For the compound `Cc1ccc(-n2c(N)cc(=O)nc2SCC(=O)N2CCN(c3ccccc3)CC2)cc1`, the outcome in assay [1], in assay [2], in [3], in assay [4], in [5] and in assay [6] was inactive. Moreover, the outcome in [7], in assay [8], in assay [9], in [10], in assay [11] and in assay [12] was inactive. For the same compound, the result in [13], in assay [14], in assay [15], in assay [16] and in assay [17] was inactive.
With `Cc1ccc(S(=O)(=O)N2CCN(c3cc4c(cc3[N+](=O)[O-])n(C)c(=O)n4C)CC2)cc1`, the result in assay [1], in assay [2], in assay [3], in assay [4], in [5] and in assay [6] was inactive. In addition, the result in [7], in assay [8], in assay [9], in assay [10], in assay [11] and in assay [12] was inactive. The outcome in assay [13], in assay [14], in assay [16] and in assay [17] was inactive. In assay [15], the potentiation was 10.6% (active).
In the case of `CC(=O)Nc1nc2ccc(S(=O)(=O)N3CCCCC3)cc2s1`, the outcome in assay [1], in [2], in assay [3], in assay [4], in [5] and in [6] was inactive. The outcome in assay [7], in [8], in assay [9], in assay [10], in assay [11] and in assay [12] was inactive. The result in assay [13], in [14], in assay [15], in assay [16] and in assay [17] was inactive.
As for `CSCC(C)N1CCC(CO)(CCCc2ccccc2)CC1` (centres undefined), the result in assay [1], in [2], in assay [3], in assay [4], in assay [5] and in [6] was inactive. Also, the outcome in assay [7], in assay [8], in assay [9], in assay [10], in assay [11] and in [12] was inactive. In addition, the result in assay [13], in [14], in assay [15], in [16] and in assay [17] was inactive.
Regarding `CN(C)CCOC(=O)C1(c2ccccc2)CCOCC1`, the outcome in assay [1], in assay [2], in [3], in [5], in assay [6] and in assay [7] was inactive. Also, the outcome in [8], in assay [9], in assay [10], in assay [11], in [12] and in assay [13] was inactive. In addition, the result in assay [14], in [16] and in [17] was inactive. Besides, the potentiation in assay [4] is 8% (active); in assay [15], 23.2% (active).
